Source: PubChem BioAssay (several laboratories)
An excerpt weighted towards active compounds, which were near 3.1% of everything screened.
S1P3 antagonist: S1P3 receptor antagonists, primary screen, cell-based; CHO S1P3 NFAT-BLA reporter, FRET fluorescence, antagonist mode; 0.27% of 170,000 active; inhibition, % at 4.98 µM;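 active means inhibition above the plate cutoff, the mean inhibition of test wells on that plate plus 3 SD, cut at about 28% in these data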;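 further: cells challenged with S1P at its EC80 of 0.8 µM; blue over green emission ratio from cleaved BLA substrate after 4 h stimulation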
Target sequence (Q99500 whole entry, looked up): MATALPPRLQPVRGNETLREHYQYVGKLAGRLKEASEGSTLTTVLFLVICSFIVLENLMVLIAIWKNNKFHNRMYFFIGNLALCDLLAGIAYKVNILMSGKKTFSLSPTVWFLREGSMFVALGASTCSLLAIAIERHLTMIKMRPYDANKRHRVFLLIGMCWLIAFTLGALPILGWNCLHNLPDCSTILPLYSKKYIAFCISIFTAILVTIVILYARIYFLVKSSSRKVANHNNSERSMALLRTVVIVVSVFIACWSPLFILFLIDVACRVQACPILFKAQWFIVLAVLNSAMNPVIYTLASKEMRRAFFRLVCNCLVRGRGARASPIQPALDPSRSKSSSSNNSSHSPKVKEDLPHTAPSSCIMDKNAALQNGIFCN
PGE2 EP2 inh: human EP2 receptor antagonists, primary screen, TR-FRET cAMP, C6 glioma cells; Prostaglandin E2 receptor EP2 subtype (Homo sapiens), P43116; C6 glioma cells expressing human EP2; cells stimulated with saturating PGE2; inhibition, % at 25 µM; 0.52% of 260,000 active;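 active means percent inhibition above 40 after rounding to a whole number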;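 further: rat C6 glioma host cells with rolipram phosphodiesterase inhibitor present; the protocol text gives 20 µM as final concentration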
Target sequence (P43116 whole entry, looked up): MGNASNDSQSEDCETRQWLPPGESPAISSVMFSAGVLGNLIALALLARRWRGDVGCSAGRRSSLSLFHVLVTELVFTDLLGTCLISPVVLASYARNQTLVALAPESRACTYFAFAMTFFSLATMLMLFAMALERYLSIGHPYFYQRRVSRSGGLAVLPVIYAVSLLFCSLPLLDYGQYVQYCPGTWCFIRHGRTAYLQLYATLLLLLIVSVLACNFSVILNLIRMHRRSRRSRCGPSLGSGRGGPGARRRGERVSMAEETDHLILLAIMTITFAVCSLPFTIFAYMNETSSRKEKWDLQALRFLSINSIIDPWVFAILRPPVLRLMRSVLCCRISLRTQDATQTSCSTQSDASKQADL
EP2 modulator: EP2 receptor modulators, cAMP readout, primary screen, cell-based, HTRF cAMP, PGE2 stimulation; EP2-expressing cells, cAMP HTRF FRET, PGE2 co-stimulation; induction, % at 25 µM; 0.83% of 260,000 active;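 active means compounds whose cAMP rise, as percent of the full-agonist control response, exceeds 60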;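 further: rat C6 glioma line stably carrying human EP2 under a CMV promoter; the protocol text gives 20 µM as final concentration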
KCC2 mod: KCC2 cotransporter modulators, thallium flux, primary screen, cell-based, HEK293 KCC2, FluoZin-2 fluorescence, MLSMR; KCC2 cells, thallium flux FluoZin-2 fluorescence; B-score of Tl+ flux slope (higher = more flux/activation; lower = inhibition) at 10 µM; 2.2% of 190,000 active; AID 1456, 2008;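 active means thallium flux slope and its plate-corrected score both differing from the plate sample mean at a set confidence after two filtering rounds, in either direction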;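 further: slope of fluorescence scaled to starting intensity during 10 to 20 s after thallium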
KCC2 sec1: KCC2 modulators in sodium-free buffer, confirmation, cell-based, HEK293 KCC2, thallium flux, secondary assay | normalised thallium flux (F/F0 slope) at 10 µM | shares compounds with KCC2 mod | 15% of 3,700 active | AID 1713, 2009 | FluoZin2 fluorescence; stronger effect = higher value;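 active means thallium flux slope above the same plate's solvent-only control mean plus 3 SD; inconclusive means the two replicate wells disagree; inactive means no significant difference from solvent-only control wells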
KCC2 bumet counter: thallium flux persisting under bumetanide in KCC2 cells, confirmation, counter-screen for KCC2 modulator project, cell-based, HEK293 KCC2, FluoZin2, secondary assay 3 | shares compounds with KCC2 mod | HEK293-KCC2 + bumetanide/ouabain; stronger effect = higher value | normalized thallium flux at 10 µM | 49% of 3,700 active | AID 1714, 2009;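 active means thallium entry rate above the same plate's blocked-transporter control wells by more than 3 SD; inconclusive means the two repeat wells disagree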;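 further: raw slope of fluorescence over initial fluorescence between 10 and 20 s after thallium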
KCC2 sec2: KCC2 modulators without ouabain present, confirmation, cell-based, HEK293 KCC2, thallium flux, FluoZin2, secondary assay 2. shares compounds with KCC2 mod. thallium flux FluoZin2 fluorescence; actives lie on both sides; F/F0 rise rate, 10–20 s post-thallium. normalized thallium flux at 10 µM. 23% of 3,700 active. AID 1715, 2009;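 active means thallium flux slope more than 3 SD above or below the plate's solvent-only control mean, mostly below; inconclusive means the two repeat wells disagreed; inactive means no significant shift from solvent-only controls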
HEK293 Tl flux: thallium flux modulation in parental HEK cells, confirmation, counter-screen for KCC2 modulator project, cell-based, counterscreen 1; 46% of 3,700 active; shares compounds with KCC2 mod; AID 1716, 2009; thallium flux rate (normalised fluorescence) at 10 µM; HEK293 parental cells, thallium flux FluoZin2, ouabain; baseline-ratio fluorescence slope, 10–20 s after thallium;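 active means thallium flux rate significantly above the same plate's solvent-only control wells, beyond their mean plus 3 SD; inconclusive means the two replicate wells gave conflicting results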
KCC2 retest ouab: KCC2 inhibitors and activators, ouabain retest, confirmation, HEK-KCC2 cells. shares compounds with KCC2 mod. HEK293-KCC2, thallium flux FluoZin2 fluorescence; bidirectional: low = inhibitor, high = activator. raw Tl+ flux slope (below DMSO = inhibition, above = activation) at 10 µM. 48% of 3,700 active. AID 1717, 2009;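 active means thallium flux slope beyond 3 SD from same-plate DMSO control mean in most replicates, usually higher, sometimes lower; inconclusive means repeat tests gave conflicting results; inactive means no significant difference from controls in most replicates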;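 further: slope of initial-normalized fluorescence between seconds 10 and 20 after thallium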
HEK293 Tl flux2: native HEK Tl+ uptake effects, second counter-screen – HEK cells, counterscreen 2, counter-screen for KCC2 modulator project, confirmation | shares compounds with KCC2 mod | HEK293 parental, thallium flux FluoZin-2 fluorescence slope | thallium flux slope at 10 µM | 33% of 3,700 active | AID 1718, 2009;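 active means thallium flux slope above the same plate's solvent-control mean plus 3 SD in both duplicate wells; inconclusive means duplicate wells that disagreed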;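 further: run without ouabain in cells lacking the KCC2 cotransporter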
Of the large screens only hits and unclear results are named; the others gave an inactive call (follow-up assays come after a bar, where shown).

CCC(C)(C)n1nnnc1C(C(C)C)N1CCN(Cc2ccccc2)CC1 (configuration not stated)	none (no result: S1P3 antagonist, KCC2 mod)
Cc1oc(-c2ccccc2)nc1C(=O)Nc1nccs1	KCC2 mod 7.7 | KCC2 sec1 inactive | KCC2 bumet counter 0.016 | KCC2 sec2 inactive | HEK293 Tl flux 0.0097 | KCC2 retest ouab inactive | HEK293 Tl flux2 0.012
COc1cc(Cl)c(C)cc1NC(=O)CN(C)Cc1cccc(OC)c1OC	KCC2 mod -3.57 | KCC2 sec1 inactive | KCC2 bumet counter inactive | KCC2 sec2 inactive | HEK293 Tl flux 0.00614 | KCC2 retest ouab inactive | HEK293 Tl flux2 inconclusive
O=C(Cn1nc(-c2ccc(Cl)cc2)ccc1=O)N1CCN(c2ccccc2)CC1	none (no result: PGE2 EP2 inh, KCC2 mod) | KCC2 sec1 inactive | KCC2 bumet counter inactive | KCC2 sec2 inactive | HEK293 Tl flux inactive | KCC2 retest ouab inconclusive | HEK293 Tl flux2 inactive
Cc1ccc2nc(-c3ccc(SCC(=O)NC4CCCCC4)nc3)[nH]c2c1	none (no result: S1P3 antagonist, KCC2 mod)
CN1C2=C(C(=O)CC(C)(C)C2)C(c2ccc(OCC(=O)O)cc2)C2=C1CC(C)(C)CC2=O	none (no result: S1P3 antagonist, KCC2 mod)
COc1ccc(Cc2n[nH]c(=S)o2)cc1	none
O=C(c1ccccc1NS(=O)(=O)c1ccc(Cl)cc1)N1CCc2ccccc21	KCC2 mod 6.1 | KCC2 sec1 inactive | KCC2 bumet counter 0.044 | KCC2 sec2 inactive | HEK293 Tl flux 0.013 | KCC2 retest ouab 0.054 | HEK293 Tl flux2 0.011
COC(=O)[C@@H](NC(=O)CCc1nnc(-c2ccsc2)o1)C(C)C	none
N#Cc1nc(-c2ccc(F)cc2)oc1N1CCCC1	KCC2 mod -5.65 (no result: S1P3 antagonist, PGE2 EP2 inh) | KCC2 sec1 inactive | KCC2 bumet counter inactive | KCC2 sec2 inactive | HEK293 Tl flux inactive | KCC2 retest ouab inactive | HEK293 Tl flux2 inactive
COC(=O)CSc1nc2ccccc2n1CC(=O)N1CCCCC1	none (no result: S1P3 antagonist, KCC2 mod)
O=C(Nc1ccc(Cl)cc1)N1CCC(CO)(Cc2ccccc2)CC1	KCC2 mod -3.16 | KCC2 sec1 inactive | KCC2 bumet counter inconclusive | KCC2 sec2 inactive | HEK293 Tl flux inactive | KCC2 retest ouab inconclusive | HEK293 Tl flux2 inactive
COC(=O)c1sc(NC(=S)NC(=O)c2ccccc2F)nc1C	KCC2 mod 35.8 | KCC2 sec1 inactive | KCC2 bumet counter 0.037 | KCC2 sec2 inconclusive | HEK293 Tl flux 0.0331 | KCC2 retest ouab 0.0402 | HEK293 Tl flux2 0.0216
CCCN1CCN(C(c2cc3cc(OCC)ccc3[nH]c2=O)c2nnnn2C(C)(C)CC)CC1 (configuration not stated)	none (no result: S1P3 antagonist, KCC2 mod)
CCN(CC)C(=S)SCC(=O)Nc1ncc2c(n1)CC(C)(C)CC2=O	KCC2 mod 5.6 | KCC2 sec1 inactive | KCC2 bumet counter inactive | KCC2 sec2 inactive | HEK293 Tl flux inactive | KCC2 retest ouab inactive | HEK293 Tl flux2 inactive
C(=C\c1ccccc1)/CN1CCN(Cc2ccc3c(c2)OCCO3)CC1	KCC2 mod 3.4 | KCC2 sec1 inactive | KCC2 bumet counter inactive | KCC2 sec2 inactive | HEK293 Tl flux inactive | KCC2 retest ouab inactive | HEK293 Tl flux2 inactive
Cc1cccc(-c2n[nH]c(=S)n2/N=C/C=C/c2ccco2)c1	KCC2 mod 19.9 | KCC2 sec1 inactive | KCC2 bumet counter 0.0218 | KCC2 sec2 inactive | HEK293 Tl flux 0.0178 | KCC2 retest ouab 0.0285 | HEK293 Tl flux2 0.0158
CCOC(=O)c1cnc2c(C)cc(C)cc2c1NCCCCCO	none (no result: S1P3 antagonist, KCC2 mod)
Cc1ccc(NC(=O)CCCSc2ccccc2)cc1S(=O)(=O)N1CCOCC1	KCC2 mod -2.98 | KCC2 sec1 inactive | KCC2 bumet counter inactive | KCC2 sec2 inconclusive | HEK293 Tl flux inactive | KCC2 retest ouab inactive | HEK293 Tl flux2 inactive
CCN(CC)c1ccc(C(=O)OCC(=O)N(C(C)C)C(C)C)cc1	none
CC(C)C1Nc2ccc(S(N)(=O)=O)cc2C2C=CCC21 (configuration not stated)	none
CCn1c(SCC(=O)N2CCN(c3ccccc3)CC2)nc2c(c1=O)SC(C)C2 (configuration not stated)	KCC2 mod -3.1 | KCC2 sec1 inactive | KCC2 bumet counter inactive | KCC2 sec2 inconclusive | HEK293 Tl flux 0.0051 | KCC2 retest ouab 0.014 | HEK293 Tl flux2 0.0084
CCOC(=O)CSc1nnc(CNc2ccc(F)cc2)n1-c1ccc(OC)cc1	none (no result: S1P3 antagonist, KCC2 mod)
N#C/C(=N\Nc1ccccc1Cl)C(=O)c1ccccc1	KCC2 mod -4.36 (no result: S1P3 antagonist, PGE2 EP2 inh) | KCC2 sec1 inactive | KCC2 bumet counter inactive | KCC2 sec2 inactive | HEK293 Tl flux inconclusive | KCC2 retest ouab 0.0155 | HEK293 Tl flux2 inactive
CCN1CCN(C(c2ccccc2)c2nnnn2CC2CCCO2)CC1 (configuration not stated)	none (no result: S1P3 antagonist, KCC2 mod)
Cc1cc(C)n(C(=O)CNC(=O)Cc2ccccc2)n1	none
O=C(NC(=S)Nc1ccc(Cl)cc1)c1ccccc1	KCC2 mod 76 | KCC2 sec1 0.016 | KCC2 bumet counter 0.052 | KCC2 sec2 inactive | HEK293 Tl flux inconclusive | KCC2 retest ouab 0.046 | HEK293 Tl flux2 0.023
CN1CCN(c2ccccc2NC(=O)c2ccc(F)cc2)CC1	none
Cc1cc(C)n(C(=O)/C(C#N)=N/Nc2cc(Cl)cc(Cl)c2)n1	KCC2 mod -7.7 | KCC2 sec1 inconclusive | KCC2 bumet counter inconclusive | KCC2 sec2 inactive | HEK293 Tl flux inactive | KCC2 retest ouab 0.014 | HEK293 Tl flux2 inactive
C=CCOc1c(Br)cc(/C=N/Nc2ccc(C(=O)O)cc2)cc1OCC	KCC2 mod -5.72 | KCC2 sec1 inactive | KCC2 bumet counter 0.00575 | KCC2 sec2 inactive | HEK293 Tl flux inactive | KCC2 retest ouab inactive | HEK293 Tl flux2 inactive
COc1ccc([C@@H]2CN(C(=O)c3ccc4c(c3)OCCO4)C[C@H]2C(=O)O)cc1	none (no result: S1P3 antagonist, KCC2 mod)
COc1ccc2cc(C(c3nnnn3C3CCCC3)N3CCCCC3)c(=O)[nH]c2c1 (configuration not stated)	none (no result: S1P3 antagonist, KCC2 mod)
